# Experimental data as given in the supplement of paper PMC4466140.
# B1: unnamed (peptide)
# chain: RAPPPVPKKPSSRIA
# B2: unnamed (peptide)
# chain: DKKTKPTPPPKPSHL
# How the values were obtained:
# Assay in all cases: SPOT peptide array binding signal intensity (averaged, normalized) (arbitrary units (background-subtracted, floor 0; scale differs between SH3 domains)); higher = stronger binding of the SH3 domain to the peptide
# AgAbp1 = target: AgAbp1
# Outline: (§1)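 GST-fused SH3 domains from four yeast species were expressed in E. coli BL21(DE3), purified on glutathione Sepharose and incubated at 10 μg/ml overnight at 4°C in TBS-based blocking buffer on cellulose membranes carrying synthetic 15-mer peptides, with cysteines replaced by serines. Bound protein was detected with anti-GST antibody, an HRP anti-mouse secondary and luminol, then imaged and quantified with Genespotter. Binding signal is the normalized, background-subtracted spot intensity averaged over replicates, in arbitrary units that differ between domains.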
# AgBbc1 = target: AgBbc1
# Outline: as §1
# AgBem1-D1 = target: AgBem1-D1
# Outline: as §1
# AgBzz1-D1 = target: AgBzz1-D1
# Outline: as §1
# AgBzz1-D2 = target: AgBzz1-D2
# Outline: as §1
# AgCyk3 = target: AgCyk3
# Outline: as §1
# AgFus1 = target: AgFus1
# Outline: as §1
# AgHof1 = target: AgHof1
# Outline: as §1
# AgHse1 = target: AgHse1
# Outline: as §1
# AgLsb1 = target: AgLsb1
# Outline: as §1
# AgLsb4 = target: AgLsb4
# Outline: as §1
# AgMyo5 = target: AgMyo5
# Outline: as §1
# AgNbp2 = target: AgNbp2
# Outline: as §1
# AgRvs167 = target: AgRvs167
# Outline: as §1
# AgSho1 = target: AgSho1
# Outline: as §1
# AgSla1-D1-D2 = target: AgSla1-D1-D2
# Outline: as §1
# AgSla1-D3 = target: AgSla1-D3
# Outline: as §1
# CaAbp1-D1 = target: CaAbp1-D1
# Outline: as §1
# CaAbp1-D2 = target: CaAbp1-D2
# Outline: as §1
# CaBbc1 = target: CaBbc1
# Outline: as §1
# CaBem1-D1 = target: CaBem1-D1
# Outline: as §1
# CaBzz1-D1 = target: CaBzz1-D1
# Outline: as §1
# CaBzz1-D2 = target: CaBzz1-D2
# Outline: as §1
# CaCyk3 = target: CaCyk3
# Outline: as §1
# CaFus1 = target: CaFus1
# Outline: as §1
# CaHof1 = target: CaHof1
# Outline: as §1
# CaHse1 = target: CaHse1
# Outline: as §1
# CaLsb1 = target: CaLsb1
# Outline: as §1
# CaLsb4 = target: CaLsb4
# Outline: as §1
# CaMyo5 = target: CaMyo5
# Outline: as §1
# CaNbp2 = target: CaNbp2
# Outline: as §1
# CaRvs167 = target: CaRvs167
# Outline: as §1
# CaRvs167-3 = target: CaRvs167-3
# Outline: as §1
# CaSho1 = target: CaSho1
# Outline: as §1
# CaSla1-D1-D2 = target: CaSla1-D1-D2
# Outline: as §1
# CaSla1-D3 = target: CaSla1-D3
# Outline: as §1
# ScAbp1 = target: ScAbp1
# Outline: as §1
# ScBbc1 = target: ScBbc1
# Outline: as §1
# ScBem1-D1 = target: ScBem1-D1
# Outline: as §1
# ScBzz1-D1 = target: ScBzz1-D1
# Outline: as §1
# ScBzz1-D2 = target: ScBzz1-D2
# Outline: as §1
# ScCyk3 = target: ScCyk3
# Outline: as §1
# ScFus1 = target: ScFus1
# Outline: as §1
# ScHof1 = target: ScHof1
# Outline: as §1
# ScHse1 = target: ScHse1
# Outline: as §1
# ScLsb1 = target: ScLsb1
# Outline: as §1
# ScLsb2 = target: ScLsb2
# Outline: as §1
# ScLsb3 = target: ScLsb3
# Outline: as §1
# ScLsb4 = target: ScLsb4
# Outline: as §1
# ScMyo3 = target: ScMyo3
# Outline: as §1
# ScMyo5 = target: ScMyo5
# Outline: as §1
# ScNbp2 = target: ScNbp2
# Outline: as §1
# ScPex13 = target: ScPex13
# Outline: as §1
# ScRvs167 = target: ScRvs167
# Outline: as §1
# ScSho1 = target: ScSho1
# Outline: as §1
# ScSla1-D1-D2 = target: ScSla1-D1-D2
# Outline: as §1
# ScSla1-D3 = target: ScSla1-D3
# Outline: as §1
# SpAbp1-D1 = target: SpAbp1-D1
# Outline: as §1
# SpBbc1 = target: SpBbc1
# Outline: as §1
# SpBzz1-D1 = target: SpBzz1-D1
# Outline: as §1
# SpBzz1-D2 = target: SpBzz1-D2
# Outline: as §1
# SpCyk3 = target: SpCyk3
# Outline: as §1
# SpHof1 = target: SpHof1
# Outline: as §1
# SpHof1-2 = target: SpHof1-2
# Outline: as §1
# SpHof1-3 = target: SpHof1-3
# Outline: as §1
# SpHse1 = target: SpHse1
# Outline: as §1
# SpLsb1 = target: SpLsb1
# Outline: as §1
# SpLsb4 = target: SpLsb4
# Outline: as §1
# SpMyo1 = target: SpMyo1
# Outline: as §1
# SpNbp2 = target: SpNbp2
# Outline: as §1
# SpPex13 = target: SpPex13
# Outline: as §1
# SpRvs167 = target: SpRvs167
# Outline: as §1
# SpSla1-D1-D2 = target: SpSla1-D1-D2
# Outline: as §1
# SpSla1-D3 = target: SpSla1-D3
# Outline: as §1
binder,measurement,setting,value
B1,SPOT peptide array binding signal intensity,AgAbp1,8420
same,SPOT peptide array binding signal intensity,AgBbc1,1600
same,SPOT peptide array binding signal intensity,AgBem1-D1,51.5
same,SPOT peptide array binding signal intensity,AgBzz1-D1,3320
same,SPOT peptide array binding signal intensity,AgBzz1-D2,373
same,SPOT peptide array binding signal intensity,AgCyk3,≤ 0
same,SPOT peptide array binding signal intensity,AgFus1,≤ 0
same,SPOT peptide array binding signal intensity,AgHof1,415
same,SPOT peptide array binding signal intensity,AgHse1,102
same,SPOT peptide array binding signal intensity,AgLsb1,676
same,SPOT peptide array binding signal intensity,AgLsb4,48
same,SPOT peptide array binding signal intensity,AgMyo5,36.8
same,SPOT peptide array binding signal intensity,AgNbp2,3960
same,SPOT peptide array binding signal intensity,AgRvs167,230
same,SPOT peptide array binding signal intensity,AgSho1,296
same,SPOT peptide array binding signal intensity,AgSla1-D1-D2,≤ 0
same,SPOT peptide array binding signal intensity,AgSla1-D3,380
same,SPOT peptide array binding signal intensity,CaAbp1-D1,2320
same,SPOT peptide array binding signal intensity,CaAbp1-D2,4330
same,SPOT peptide array binding signal intensity,CaBbc1,1870
same,SPOT peptide array binding signal intensity,CaBem1-D1,12.5
same,SPOT peptide array binding signal intensity,CaBzz1-D1,5970
same,SPOT peptide array binding signal intensity,CaBzz1-D2,2940
same,SPOT peptide array binding signal intensity,CaCyk3,61.5
same,SPOT peptide array binding signal intensity,CaFus1,28.5
same,SPOT peptide array binding signal intensity,CaHof1,≤ 0
same,SPOT peptide array binding signal intensity,CaHse1,1200
same,SPOT peptide array binding signal intensity,CaLsb1,0.5
same,SPOT peptide array binding signal intensity,CaLsb4,2220
same,SPOT peptide array binding signal intensity,CaMyo5,2.5
same,SPOT peptide array binding signal intensity,CaNbp2,1040
same,SPOT peptide array binding signal intensity,CaRvs167,170
same,SPOT peptide array binding signal intensity,CaRvs167-3,1
same,SPOT peptide array binding signal intensity,CaSho1,94
same,SPOT peptide array binding signal intensity,CaSla1-D1-D2,3890
same,SPOT peptide array binding signal intensity,CaSla1-D3,250
same,SPOT peptide array binding signal intensity,ScAbp1,2860
same,SPOT peptide array binding signal intensity,ScBbc1,270
same,SPOT peptide array binding signal intensity,ScBem1-D1,9
same,SPOT peptide array binding signal intensity,ScBzz1-D1,565
same,SPOT peptide array binding signal intensity,ScBzz1-D2,33
same,SPOT peptide array binding signal intensity,ScCyk3,7
same,SPOT peptide array binding signal intensity,ScFus1,1
same,SPOT peptide array binding signal intensity,ScHof1,1.5
same,SPOT peptide array binding signal intensity,ScHse1,≤ 0
same,SPOT peptide array binding signal intensity,ScLsb1,452
same,SPOT peptide array binding signal intensity,ScLsb2,1030
same,SPOT peptide array binding signal intensity,ScLsb3,4390
same,SPOT peptide array binding signal intensity,ScLsb4,52.5
same,SPOT peptide array binding signal intensity,ScMyo3,80.5
same,SPOT peptide array binding signal intensity,ScMyo5,50.2
same,SPOT peptide array binding signal intensity,ScNbp2,5230
same,SPOT peptide array binding signal intensity,ScPex13,869
same,SPOT peptide array binding signal intensity,ScRvs167,1400
same,SPOT peptide array binding signal intensity,ScSho1,2740
same,SPOT peptide array binding signal intensity,ScSla1-D1-D2,2100
same,SPOT peptide array binding signal intensity,ScSla1-D3,331
same,SPOT peptide array binding signal intensity,SpAbp1-D1,2240
same,SPOT peptide array binding signal intensity,SpBbc1,26
same,SPOT peptide array binding signal intensity,SpBzz1-D1,2030
same,SPOT peptide array binding signal intensity,SpBzz1-D2,198
same,SPOT peptide array binding signal intensity,SpCyk3,5
same,SPOT peptide array binding signal intensity,SpHof1,186
same,SPOT peptide array binding signal intensity,SpHof1-2,20.2
same,SPOT peptide array binding signal intensity,SpHof1-3,372
same,SPOT peptide array binding signal intensity,SpHse1,126
same,SPOT peptide array binding signal intensity,SpLsb1,1720
same,SPOT peptide array binding signal intensity,SpLsb4,1110
same,SPOT peptide array binding signal intensity,SpMyo1,151
same,SPOT peptide array binding signal intensity,SpNbp2,48.5
same,SPOT peptide array binding signal intensity,SpPex13,≤ 0
same,SPOT peptide array binding signal intensity,SpRvs167,1860
same,SPOT peptide array binding signal intensity,SpSla1-D1-D2,576
same,SPOT peptide array binding signal intensity,SpSla1-D3,≤ 0
B2,SPOT peptide array binding signal intensity,SpBzz1-D2,≤ 0
same,SPOT peptide array binding signal intensity,SpCyk3,≤ 0
same,SPOT peptide array binding signal intensity,SpHof1,0.75
same,SPOT peptide array binding signal intensity,SpHof1-2,6.5
same,SPOT peptide array binding signal intensity,SpHof1-3,86
same,SPOT peptide array binding signal intensity,SpHse1,0.75
same,SPOT peptide array binding signal intensity,SpLsb1,138
same,SPOT peptide array binding signal intensity,SpLsb4,≤ 0
same,SPOT peptide array binding signal intensity,SpMyo1,≤ 0
same,SPOT peptide array binding signal intensity,SpNbp2,≤ 0
same,SPOT peptide array binding signal intensity,SpPex13,1.5
same,SPOT peptide array binding signal intensity,SpRvs167,33.3
same,SPOT peptide array binding signal intensity,SpSla1-D1-D2,≤ 0
same,SPOT peptide array binding signal intensity,SpSla1-D3,1
